The whole screen tested about 5,500 compounds, of which about 2,000 (36%) were called active. About 18% were inconclusive and are not listed. No stated cut-off is given here; in the data, active means normalized growth mostly below about 0.91 (no sharp cut-off); inconclusive means no clear call, values can overlap the other calls; inactive means mostly above about 0.92. The list shows a part of the results.
Experiment: chemical genetic growth profiling, strain panel (AID 1159580);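 further: tested at 20 µM; growth read once vehicle control cultures reached saturation at 30 °C; 1 = growth at the plate median or of vehicle wells; lower values mean less growth of the strain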
Settings: growth OD

Measured: normalized growth

O=C(OC[C@H]1O[C@H](OC(=O)c2cc(O)c(O)c(OC(=O)c3cc(O)c(O)c(O)c3)c2)[C@H](OC(=O)c2cc(O)c(O)c(OC(=O)c3cc(O)c(O)c(O)c3)c2)[C@@H](OC(=O)c2cc(O)c(O)c(OC(=O)c3cc(O)c(O)c(O)c3)c2)[C@@H]1OC(=O)c1cc(O)c(O)c(OC(=O)c2cc(O)c(O)c(O)c2)c1)c1cc(O)c(O)c(OC(=O)c2cc(O)c(O)c(O)c2)c1
inactive: S. cerevisiae deletion strains, locus YKR026C, strain gcn3, hits give low values 1.03 | S. cerevisiae deletion strains, locus YKR091W, strain srl3, hits give low values 0.968 | S. cerevisiae deletion strains, locus YLL041C, strain sdh2, hits give low values 0.951 | S. cerevisiae deletion strains, locus YLR113W, strain HOG1, hits give low values 1.08 | S. cerevisiae deletion strains, locus YMR125W, strain sto1, hits give low values 1.04 | S. cerevisiae deletion strains, locus YNL183C, strain NPR1, hits give low values 0.988 | S. cerevisiae deletion strains, locus YNL248C, strain rpa49, hits give low values 0.922 | S. cerevisiae deletion strains, locus YNR049C, strain mso1, hits give low values 0.944 | S. cerevisiae deletion strains, locus YOL012C, strain htz1 0.275 | S. cerevisiae deletion strains, locus YOR231W, strain MKK1, hits give low values 1.04 | S. cerevisiae deletion strains, locus YPL256C, strain CLN2, hits give low values 1.14
active: S. cerevisiae deletion strains, locus YJR075W, strain HOC1, hits give low values 0.104 | S. cerevisiae deletion strains, locus YKL009W, strain mrt4, hits give low values 0.125 | S. cerevisiae deletion strains, locus YKL068W, hits give low values 0.082 | S. cerevisiae deletion strains, locus YKL085W, strain MDH1 (second series), hits give low values 0.0765 | S. cerevisiae deletion strains, locus YKL085W, strain MDH1, hits give low values 0.0765 | S. cerevisiae deletion strains, locus YKL160W, strain elf1, hits give low values 0.761 | S. cerevisiae deletion strains, locus YKL190W, strain CNB1, hits give low values 0.0756 | S. cerevisiae deletion strains, locus YKR001C, strain vps1, hits give low values 0.101 | S. cerevisiae deletion strains, locus YLL001W, strain dnm1, hits give low values 0.693 | S. cerevisiae deletion strains, locus YLL026W, hits give low values 0.689 | S. cerevisiae deletion strains, locus YLR027C, strain aat2, hits give low values 0.82 | S. cerevisiae deletion strains, locus YLR039C, strain RIC1, hits give low values 0.131 | S. cerevisiae deletion strains, locus YLR058C, strain SHM2, hits give low values 0.0679 | S. cerevisiae deletion strains, locus YLR102C, strain apc9, hits give low values 0.0965 | S. cerevisiae deletion strains, locus YLR221C, strain rsa3, hits give low values 0.785 | S. cerevisiae deletion strains, locus YLR258W, strain gsy2, hits give low values 0.807 | S. cerevisiae deletion strains, locus YLR262C, strain YPT6 (second series), hits give low values 0.596 | S. cerevisiae deletion strains, locus YLR262C, strain YPT6, hits give low values 0.149 | S. cerevisiae deletion strains, locus YLR268W, strain sec22, hits give low values 0.115 | S. cerevisiae deletion strains, locus YLR320W, strain mms22, hits give low values 0.777 | S. cerevisiae deletion strains, locus YLR330W, strain CHS5, hits give low values 0.0805 | S. cerevisiae deletion strains, locus YLR342W, strain FKS1 (second series), hits give low values 0.119 | S. cerevisiae deletion strains, locus YLR342W, strain FKS1, hits give low values 0.662 | S. cerevisiae deletion strains, locus YLR357W, strain rsc2, hits give low values 0.656 | S. cerevisiae deletion strains, locus YLR370C, strain arc18, hits give low values 0.334 | S. cerevisiae deletion strains, locus YLR371W, strain rom2, hits give low values 0.0958 | S. cerevisiae deletion strains, locus YLR384C, strain iki3, hits give low values 0.784 | S. cerevisiae deletion strains, locus YLR418C, strain cdc73, hits give low values 0.159 | S. cerevisiae deletion strains, locus YML016C, strain PPZ1, hits give low values 0.0844 | S. cerevisiae deletion strains, locus YML032C, strain rad52, hits give low values 0.103 | S. cerevisiae deletion strains, locus YML120C, strain ndi1, hits give low values 0.617 | S. cerevisiae deletion strains, locus YML124C, strain tub3, hits give low values 0.0933 | S. cerevisiae deletion strains, locus YMR058W, strain fet3, hits give low values 0.901 | S. cerevisiae deletion strains, locus YMR078C, strain ctf18, hits give low values 0.106 | S. cerevisiae deletion strains, locus YMR129W, hits give low values 0.921 | S. cerevisiae deletion strains, locus YMR205C, strain PFK2, hits give low values 0.721 | S. cerevisiae deletion strains, locus YMR223W, strain ubp8, hits give low values 0.0998 | S. cerevisiae deletion strains, locus YMR231W, strain pep5, hits give low values 0.148 | S. cerevisiae deletion strains, locus YMR263W, strain SAP30, hits give low values 0.0929 | S. cerevisiae deletion strains, locus YMR307W, strain GAS1, hits give low values 0.175 | S. cerevisiae deletion strains, locus YNL067W, strain RPL9B, hits give low values 0.0835 | S. cerevisiae deletion strains, locus YNL071W, strain lat1, hits give low values 0.88 | S. cerevisiae deletion strains, locus YNL128W, strain TEP1, hits give low values 0.0962 | S. cerevisiae deletion strains, locus YNL153C, strain GIM3, hits give low values 0.086 | S. cerevisiae deletion strains, locus YNL209W, strain ssb2, hits give low values 0.363 | S. cerevisiae deletion strains, locus YNL233W, strain BNI4, hits give low values 0.0934 | S. cerevisiae deletion strains, locus YNL250W, strain rad50, hits give low values 0.0969 | S. cerevisiae deletion strains, locus YNL271C, strain bni1, hits give low values 0.0916 | S. cerevisiae deletion strains, locus YNL298W, strain CLA4, hits give low values 0.0929 | S. cerevisiae deletion strains, locus YNL307C, strain MCK1, hits give low values 0.102 | S. cerevisiae deletion strains, locus YNL322C, strain KRE1 (second series), hits give low values 0.853 | S. cerevisiae deletion strains, locus YNL322C, strain KRE1, hits give low values 0.0735 | S. cerevisiae deletion strains, locus YNR052C, strain pop2, hits give low values 0.0934 | S. cerevisiae deletion strains, locus YOL006C, strain TOP1, hits give low values 0.155 | S. cerevisiae deletion strains, locus YOL147C, strain pex11, hits give low values 0.0861 | S. cerevisiae deletion strains, locus YOR001W, strain rrp6, hits give low values 0.663 | S. cerevisiae deletion strains, locus YOR061W, strain CKA2, hits give low values 0.065 | S. cerevisiae deletion strains, locus YOR069W, strain VPS5, hits give low values 0.0788 | S. cerevisiae deletion strains, locus YOR070C, strain gyp1, hits give low values 0.404 | S. cerevisiae deletion strains, locus YOR080W, strain dia2, hits give low values 0.349 | S. cerevisiae deletion strains, locus YOR083W, strain WHI5, hits give low values 0.695 | S. cerevisiae deletion strains, locus YOR106W, strain vam3, hits give low values 0.425 | S. cerevisiae deletion strains, locus YOR136W, strain idh2, hits give low values 0.108 | S. cerevisiae deletion strains, locus YOR144C, strain elg1, hits give low values 0.0856 | S. cerevisiae deletion strains, locus YOR184W, strain ser1, hits give low values 0.124 | S. cerevisiae deletion strains, locus YOR265W, strain rbl2, hits give low values 0.845 | S. cerevisiae deletion strains, locus YOR270C, strain vph1, hits give low values 0.438 | S. cerevisiae deletion strains, locus YOR290C, strain snf2, hits give low values 0.169 | S. cerevisiae deletion strains, locus YOR316C, strain cot1, hits give low values 0.0869 | S. cerevisiae deletion strains, locus YPL051W, strain arl3, hits give low values 0.565 | S. cerevisiae deletion strains, locus YPL055C, strain LGE1, hits give low values 0.103 | S. cerevisiae deletion strains, locus YPL078C, strain atp4, hits give low values 0.582 | S. cerevisiae deletion strains, locus YPL106C, strain sse1, hits give low values 0.829 | S. cerevisiae deletion strains, locus YPL240C, strain hsp82, hits give low values 0.889 | S. cerevisiae deletion strains, locus YPL241C, strain CIN2, hits give low values 0.0787 | S. cerevisiae deletion strains, locus YPR119W, strain clb2, hits give low values 0.0923 | S. cerevisiae deletion strains, locus YPR141C, strain kar3, hits give low values 0.096 | S. cerevisiae deletion strains, locus YPR163C, strain tif3, hits give low values 0.102 | S. cerevisiae deletion strains, locus YPR167C, strain met16, hits give low values 0.0927 | S. cerevisiae deletion strains, strain wtn01, hits give low values 0.0926 | S. cerevisiae strains, strain wild type, hits give low values 0.0831
